Assay [1] in a line: APR_HepG2_NuclearSize_72hr: Apredica 72-hour HepG2 Assay for Nuclear Size (AID 2282925). Conditions: high-content imaging, actives raise or lower the signal. A digest of the protocol:
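HepG2 cells were exposed to compounds at ten concentrations from 0.39 to 200 uM (duplicate, 0.5% DMSO final) for 72 hr. After fixation in 3.7% formaldehyde, nuclei were stained with Hoechst 33342 (2 ug/mL) and imaged at 20x.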

Assay [2] is described as follows: ATG_CRE_CIS: Attagene CIS-FACTORIAL HepG2 Assay for human cAMP Responsive Element (CRE) binding protein 3 (AID 2282926). Conditions: HepG2 CRE cis-reporter, Attagene multiplexed mRNA; actives raise or lower the signal. Summed up: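 Transfected HepG2 were treated for 24 hours, then RNA was extracted and reporter cDNA amplified with sequence-specific primers. Labelled fragments were separated by capillary electrophoresis, and the CRE signal was fitted bidirectionally with DMSO as baseline.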

Assay [3] deals with CCAAT/enhancer-binding protein beta (Homo sapiens) (UniProt P17676). Nature of the assay: ATG_C_EBP_CIS: Attagene CIS-FACTORIAL HepG2 Assay for human CCAAT/Enhancer Binding Protein (C/EBP) beta (AID 2282927). The following applies: HepG2 Attagene cis-factorial transcription factor reporter; actives raise or lower the signal. Summed up:
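Following a 24 h incubation with test chemical, transfected HepG2 cells yielded RNA whose reporter transcripts were quantified by RT-PCR and fluorescent capillary electrophoresis, with DMSO serving as baseline for bidirectional fitting.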

Assay [4] in a line: ATG_CMV_CIS: Attagene CIS-FACTORIAL HepG2 Assay for human CMV (Internal Marker) (AID 2282928).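 Also: endpoint acts as a background internal control marker rather than a target.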 Conditions: HepG2 CMV promoter reporter, transcription factor profiling; actives raise or lower the signal. Summed up:
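Cell system: HepG2, transiently transfected multiple reporter units under cis promoters. Exposure: 24 h. Detection: RT-PCR, FAM labeling, HpaI digestion, capillary electrophoresis. Analysis: bidirectional, DMSO baseline.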

Assay [5] is described as follows: ATG_DR4_LXR_CIS: Attagene CIS-FACTORIAL HepG2 Assay for human Liver X Receptor (LXR), DR4 submotif (AID 2282929). Conditions: HepG2 Attagene DR4 cis-reporter, mRNA transcription; actives raise or lower the signal. A digest of the protocol: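 HepG2, transient MRTU transfection, cis-element (DR4) promoter; 24 h compound exposure; total RNA → oligo(dT) RT → PCR → 6-FAM primer extension → HpaI cut → CE. Gain/loss vs DMSO, bidirectional fit.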

For assay [6], the target named is Aryl hydrocarbon receptor (Homo sapiens) (UniProt P35869). Nature of the assay: ATG_Ahr_CIS: Attagene CIS-FACTORIAL HepG2 Assay for human Aryl Hydrocarbon Receptor (Ahr) (AID 2282930). Conditions: HepG2 AhR cis-factorial reporter transcription; actives raise or lower the signal. Summed up: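 Values derive from bidirectional fitting against DMSO negative control. Underlying signal: cis-element reporter mRNA in transiently transfected HepG2, harvested 24 h post-dose and measured by RT-PCR plus capillary electrophoresis.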

Assay [7] in a line: ATG_AP_1_CIS: Attagene CIS-FACTORIAL HepG2 Assay for human Activator Protein 1 (AP-1) (AID 2282931). The following applies: HepG2 Attagene cis-factorial AP-1 reporter mRNA; actives raise or lower the signal. A digest of the protocol: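 Transient MRTU transfection of HepG2 → 24 h chemical treatment → RNA isolation, RT-PCR, 6-FAM labelling, HpaI digest → capillary electrophoresis. Fit: bidirectional, DMSO negative control.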

The nature of assay [8]: ATG_AP_2_CIS: Attagene CIS-FACTORIAL HepG2 Assay for human Activator Protein 2 (AP-2) (AID 2282932). The following applies: HepG2 AP-2 cis-reporter, Attagene transcription factor profiling; actives raise or lower the signal. Summed up:
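HepG2 cells were transiently transfected with multiple cis-promoter reporter transcription units and dosed for 24 h. Reporter mRNA was measured by RT-PCR with capillary electrophoresis fluorescence; bidirectional fits relative to DMSO baseline.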

A short description of assay [9]: ATG_BRE_CIS: Attagene CIS-FACTORIAL HepG2 Assay for human Bone Morphogenetic Protein (BMP) Response Element (BRE) (AID 2282933). Conditions: HepG2 BMP response element reporter, Attagene transcription factor profiling; actives raise or lower the signal. A digest of the protocol: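 After a 24 h chemical treatment, transiently transfected HepG2 cells were lysed for RNA; reporter transcripts were quantified by fluorescent RT-PCR and capillary electrophoresis, normalised to DMSO.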

The target of assay [10] is Retinoic acid receptor alpha (Homo sapiens) (UniProt P10276). In words: ATG_DR5_RAR_CIS: Attagene CIS-FACTORIAL HepG2 Assay for human Retinoic Acid Receptor Alpha (RARE), DR5 submotif (AID 2282934).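 As to AC50: reporter responds to endogenous RAR alpha beta and gamma in HepG2 not RARA alone.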 Conditions: HepG2 Attagene cis-factorial RARE DR5 reporter, mRNA; actives raise or lower the signal. A digest of the protocol: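 Endpoint fitted in both directions relative to DMSO as negative control. It reflects DR5 cis-element reporter mRNA induction in transiently transfected HepG2 cells, measured 24 h after dosing through RT-PCR and fluorescent capillary electrophoresis.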

In assay [11] the target is Transcription factor E2F1 (Homo sapiens) (UniProt Q01094). In words: ATG_E2F_CIS: Attagene CIS-FACTORIAL HepG2 Assay for human E2F Transcription Factor 1 (AID 2282935). Conditions: HepG2 Attagene cis-reporter, E2F reporter RNA transcripts; actives raise or lower the signal. Summed up:
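HepG2 cells transiently transfected with multiplexed cis-element reporter units, dosed for 24 h. Reporter mRNA measured by RT-PCR, 6-FAM primer-extension labeling, HpaI digestion and capillary electrophoresis; bidirectional fit versus DMSO baseline.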

Assay [12] in a line: ATG_E_Box_CIS: Attagene CIS-FACTORIAL HepG2 Assay for human Enhancer Box (E-box) (AID 2282936). Conditions: HepG2 E-box cis-reporter transcription, actives raise or lower the signal. Summed up: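 HepG2 cells transiently transfected with multiplexed cis-element reporter units sensing endogenous transcription factor activity; 24 h compound exposure. Reporter mRNA measured by RT-PCR, 6-FAM primer extension, HpaI digestion and capillary electrophoresis; bidirectional fit versus DMSO.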

Assay [13] in a line: ATG_M_61_CIS: Attagene CIS-FACTORIAL HepG2 Assay for M61 Transcription Factor (Internal Marker) (AID 2282937). The following applies: HepG2 Attagene CIS-FACTORIAL M61 internal marker reporter; actives raise or lower the signal. Summed up:
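Human liver HepG2, transient MRTU transfection (cis promoter elements), 24 h compound. Total RNA → oligo(dT) RT → PCR → FAM label → HpaI → CE. Internal background marker; bidirectional fitting, DMSO = baseline.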

Assay [14] in a line: ATG_EGR_CIS: Attagene CIS-FACTORIAL HepG2 Assay for human Early Growth Response 1 (EGR1) (AID 2282938). Conditions: HepG2 Attagene CIS-FACTORIAL EGR reporter mRNA; actives raise or lower the signal. Summed up: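 Transient transfection of human HepG2 with multiple cis-regulated reporter units, chemical exposure 24 h, total RNA isolated. Reverse transcription, PCR, fluorescent labelling and capillary electrophoresis quantify reporter transcripts; activity fitted bidirectionally against DMSO.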

The nature of assay [15]: ATG_M_19_CIS: Attagene CIS-FACTORIAL HepG2 Assay for M19 Transcription Factor (Internal Marker) (AID 2282939). Conditions: HepG2 Attagene CIS-FACTORIAL M19 internal marker reporter; actives raise or lower the signal. A digest of the protocol:
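In this multiplexed cell assay, transiently transfected HepG2 reporter units report endogenous transcription-factor activity; after 24 hours of treatment, labelled reporter cDNA fragments are quantified by capillary electrophoresis and fitted bidirectionally against DMSO.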

Assay [16] can be described thus: ATG_ERE_CIS: Attagene CIS-FACTORIAL HepG2 Assay for Estrogen Response Element (ERE) (AID 2282940). Conditions: HepG2 ERE cis-reporter, Attagene RNA transcript; actives raise or lower the signal. A digest of the protocol: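 Measuring endogenous transcription factor output, the assay doses transfected HepG2 cells for 24 hours and quantifies reporter transcripts by fluorescent RT-PCR and capillary electrophoresis, with DMSO as baseline.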

Assay [17] concerns the target Hepatocyte nuclear factor 3-beta (Homo sapiens) (UniProt Q9Y261). In words: ATG_FoxA2_CIS: Attagene CIS-FACTORIAL HepG2 Assay for human Forkhead box A2 (FOXA2) (AID 2282942). Conditions: HepG2 cis-reporter transcription factor activity, 24 h; actives raise or lower the signal. A digest of the protocol: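 Transient MRTU transfection of HepG2 liver cells; 24 h treatment; total RNA → oligo(dT) RT → PCR → FAM primer extension → HpaI cut → CE. Bidirectional fit vs DMSO.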

Assay [18] is described as follows: ATG_FoxO_CIS: Attagene CIS-FACTORIAL HepG2 Assay for human Forkhead box O (FoxO) (AID 2282943). The following applies: HepG2 Attagene cis-reporter, FoxO element, mRNA; actives raise or lower the signal. Summed up:
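Values reflect reporter mRNA induction or loss in HepG2 cells 24 h post-dosing, fitted bidirectionally with DMSO as negative control and baseline. Detection used RT-PCR and fluorescence capillary electrophoresis.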

The nature of assay [19]: ATG_GATA_CIS: Attagene CIS-FACTORIAL HepG2 Assay for human GATA Binding Protein (AID 2282944). The following applies: HepG2 GATA cis-element reporter, Attagene multiplex mRNA; actives raise or lower the signal. Summed up: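 Measures endogenous transcription factor-driven reporter mRNA in HepG2 cells transiently carrying cis-regulated constructs. 24 h dosing; RNA via oligo(dT) reverse transcription, PCR, HpaI digestion, capillary electrophoresis; fitted relative to DMSO.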

“And” between values parts separate entries of the source, which are not always exact repeats. Equal entries are not always repeated. Some compounds were tested as several samples or in several runs, with calls that do not always agree. The source made the active and inactive calls. The calls were made as follows: active = hit-call score of the fitted dose curve at least 0.9, where 1 is the maximum; inactive = score below 0.9.

Sequence of CCAAT/enhancer-binding protein beta (Homo sapiens) (P17676 whole entry, looked up): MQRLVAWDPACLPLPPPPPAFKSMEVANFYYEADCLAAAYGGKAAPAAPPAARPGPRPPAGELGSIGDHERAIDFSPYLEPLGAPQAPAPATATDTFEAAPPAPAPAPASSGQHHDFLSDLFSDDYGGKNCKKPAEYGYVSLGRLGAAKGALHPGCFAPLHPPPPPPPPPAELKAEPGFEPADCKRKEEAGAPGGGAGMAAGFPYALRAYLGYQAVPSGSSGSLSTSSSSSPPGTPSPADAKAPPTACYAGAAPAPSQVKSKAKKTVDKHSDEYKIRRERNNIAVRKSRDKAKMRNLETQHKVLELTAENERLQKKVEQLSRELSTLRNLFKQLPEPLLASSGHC
Sequence of Aryl hydrocarbon receptor (Homo sapiens) (P35869 whole entry, looked up): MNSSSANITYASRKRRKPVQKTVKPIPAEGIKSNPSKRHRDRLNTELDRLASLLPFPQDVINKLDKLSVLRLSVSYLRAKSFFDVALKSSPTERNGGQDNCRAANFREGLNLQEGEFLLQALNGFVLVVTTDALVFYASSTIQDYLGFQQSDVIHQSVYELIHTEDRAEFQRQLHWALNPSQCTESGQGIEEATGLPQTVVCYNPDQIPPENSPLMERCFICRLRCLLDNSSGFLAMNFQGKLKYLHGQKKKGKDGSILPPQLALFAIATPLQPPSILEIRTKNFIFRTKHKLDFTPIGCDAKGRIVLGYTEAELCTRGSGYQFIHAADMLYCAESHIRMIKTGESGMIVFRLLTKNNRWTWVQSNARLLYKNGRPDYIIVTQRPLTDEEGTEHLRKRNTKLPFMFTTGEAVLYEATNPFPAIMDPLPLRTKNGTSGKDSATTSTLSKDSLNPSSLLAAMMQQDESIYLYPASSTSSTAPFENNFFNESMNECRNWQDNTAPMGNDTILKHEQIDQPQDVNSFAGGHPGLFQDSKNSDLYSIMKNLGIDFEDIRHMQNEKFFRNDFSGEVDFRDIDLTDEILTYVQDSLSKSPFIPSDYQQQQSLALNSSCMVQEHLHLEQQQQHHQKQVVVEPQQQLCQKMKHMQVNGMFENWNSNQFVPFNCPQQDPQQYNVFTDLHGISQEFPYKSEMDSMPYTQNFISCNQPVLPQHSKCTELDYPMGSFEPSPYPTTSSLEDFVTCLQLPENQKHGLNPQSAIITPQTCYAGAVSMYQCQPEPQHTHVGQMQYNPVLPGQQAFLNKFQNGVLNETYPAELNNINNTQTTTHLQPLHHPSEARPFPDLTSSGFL
Sequence of Retinoic acid receptor alpha (Homo sapiens) (P10276 whole entry, looked up): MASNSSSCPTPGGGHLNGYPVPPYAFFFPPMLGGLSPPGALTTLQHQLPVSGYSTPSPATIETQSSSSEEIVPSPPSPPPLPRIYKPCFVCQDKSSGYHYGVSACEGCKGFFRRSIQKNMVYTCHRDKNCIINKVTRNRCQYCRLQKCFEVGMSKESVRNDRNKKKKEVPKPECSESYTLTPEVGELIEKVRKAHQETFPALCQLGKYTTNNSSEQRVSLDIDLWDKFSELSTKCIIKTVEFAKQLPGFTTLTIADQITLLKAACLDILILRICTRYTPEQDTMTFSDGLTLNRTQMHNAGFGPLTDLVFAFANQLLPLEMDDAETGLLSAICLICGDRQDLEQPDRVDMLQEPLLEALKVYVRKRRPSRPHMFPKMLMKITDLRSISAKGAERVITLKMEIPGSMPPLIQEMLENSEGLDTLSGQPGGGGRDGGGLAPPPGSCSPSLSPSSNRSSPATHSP
Sequence of Transcription factor E2F1 (Homo sapiens) (Q01094 whole entry, looked up): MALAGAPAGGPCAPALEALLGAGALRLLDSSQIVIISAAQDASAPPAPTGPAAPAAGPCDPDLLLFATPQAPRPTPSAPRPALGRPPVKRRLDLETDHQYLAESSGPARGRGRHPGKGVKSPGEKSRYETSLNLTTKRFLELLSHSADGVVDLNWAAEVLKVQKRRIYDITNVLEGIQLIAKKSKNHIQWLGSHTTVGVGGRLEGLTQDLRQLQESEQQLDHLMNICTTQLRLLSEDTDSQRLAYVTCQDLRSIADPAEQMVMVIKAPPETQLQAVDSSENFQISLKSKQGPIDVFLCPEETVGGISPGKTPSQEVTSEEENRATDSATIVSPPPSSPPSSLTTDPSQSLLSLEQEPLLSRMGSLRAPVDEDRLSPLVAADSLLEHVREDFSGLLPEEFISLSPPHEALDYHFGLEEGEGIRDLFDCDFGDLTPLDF
Sequence of Hepatocyte nuclear factor 3-beta (Homo sapiens) (Q9Y261 whole entry, looked up): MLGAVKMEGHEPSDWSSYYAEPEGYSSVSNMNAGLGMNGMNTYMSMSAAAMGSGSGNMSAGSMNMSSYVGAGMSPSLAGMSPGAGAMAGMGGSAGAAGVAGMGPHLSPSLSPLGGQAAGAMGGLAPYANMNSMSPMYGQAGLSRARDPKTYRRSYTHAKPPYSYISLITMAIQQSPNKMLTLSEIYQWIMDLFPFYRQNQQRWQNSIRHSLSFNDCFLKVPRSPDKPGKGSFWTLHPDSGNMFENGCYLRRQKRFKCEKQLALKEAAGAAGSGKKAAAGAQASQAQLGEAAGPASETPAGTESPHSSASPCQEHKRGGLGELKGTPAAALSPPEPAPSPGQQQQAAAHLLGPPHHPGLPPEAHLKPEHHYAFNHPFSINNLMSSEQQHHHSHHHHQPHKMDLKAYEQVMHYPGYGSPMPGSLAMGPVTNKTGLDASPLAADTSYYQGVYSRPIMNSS

For orientation: AC50 means the concentration at which the activity in the assay is half-maximal. As to `CCCOc1sc(C(=O)N2CCC(c3cc(CN)ccc3F)CC2)c(C)c1Br`, the AC50 in assay [1] is 97.5 µM (active); in assay [7], 3.7 µM (active); in assay [16], 2.72 µM (active). The result in assay [2], in assay [3], in [4], in [5], in assay [6] and in assay [8] was inactive. For the same compound, the compound was called inactive in [9], in [10], in [11], in assay [12], in assay [13] and in [14]. Moreover, the call in assay [15], in [17], in [18] and in assay [19] was inactive.
Take `O=C(O)c1ccccc1C(c1ccc(O)cc1)c1ccc(O)cc1`: the compound was classed as inactive in assay [1], in assay [2], in assay [3], in assay [4], in assay [5] and in [6]. In addition, the call in assay [7], in [8], in [9], in assay [10], in assay [11] and in assay [12] was inactive. The outcome in assay [13], in assay [14], in assay [15], in assay [17], in [18] and in [19] was inactive. For the same compound, the AC50 is 64.8 µM (active) in assay [6] and 62.7 µM (active) [middle of 4 runs] in [16].
For the compound `O=C(O)Cc1cc(I)c(Oc2cc(I)c(O)c(I)c2)c(I)c1`, the compound was called inactive in assay [1], in [2], in [5], in [6], in [9] and in assay [11]. Also, the result in [12], in assay [13], in [16], in assay [17], in assay [18] and in assay [19] was inactive. Besides, the AC50 in assay [2] was 18.3 µM (active); in [3], 29.1 µM (active) and 17.8 µM (active); in assay [4] it was 22.4 µM (active) and 16.7 µM (active); in assay [5], 14.9 µM (active); in assay [6], 89.3 µM (active); in assay [7], 16.5 µM (active) and 122 µM (active). Also, the half-maximal activity concentration (AC50) in assay [9] is 51 µM (active); in assay [10] it was 41.1 µM (active) and 32.5 µM (active); in assay [12], 113 µM (active); in [14] it was 22.5 µM (active) and 36.5 µM (active); in [17] it was 83.7 µM (active); in assay [18] it was 46.7 µM (active). Also, the concentration at half-maximal activity (AC50) in assay [19] is 115 µM (active).

Source of the values: PubChem BioAssay (EPA / NIEHS).
